According to PubChem BioAssay (Tox21):
Activity calls are given as the source filed them. Where a call stands in place of a potency, no number is given. Unless noted, calls come from the whole dose curve; as a rule, active = well fitted curve in the direction sought with a large enough effect in the repeat runs; inconclusive = weak or mixed curves; inactive = flat fitted curve, though single readings scatter.

How the values were obtained:
[1] = qHTS assay to test for compound auto fluorescence at 535 nm (green) in HEK293 cells (AID 720680)
[2] = qHTS assay to test for compound auto fluorescence at 460 nm (blue) in HEK293 cell free culture (AID 720681)
In short: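 Compounds were added to cell-free DMEM with 10% FBS and fluorescence read directly. The blue channel used 405 nm excitation and 460 nm emission, with triamterene as the reference fluorophore.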

[3] = qHTS assay to test for compound auto fluorescence at 535 nm (green) in HEK293 cell free culture (AID 720682)
In short: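 Green-channel intensity (Ex/Em 485/535 nm) was recorded from compound-treated wells containing only DMEM with 10% FBS. Fluorescein provided the equivalency standard.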

[4] = qHTS assay to test for compound auto fluorescence at 590 nm (red) in HEK293 cell free culture (AID 720683)
In short: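 Cell-free wells of DMEM with 10% FBS received compound, and intrinsic fluorescence was read at excitation/emission 540/590 nm. Values expressed as equivalence to Rose Bengal sodium.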

[5] = qHTS assay to test for compound auto fluorescence at 590 nm (red) in HepG2 cell free culture (AID 720684)
In short: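 Compound was pinned into wells holding MEM with 10% FBS and no cells, and red fluorescence was read at Ex/Em 540/590 nm. Signal is expressed as auto fluorescence equivalency relative to Rose Bengal sodium.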

[6] = qHTS assay to test for compound auto fluorescence at 460 nm (blue) in HepG2 cell free culture (AID 720685)
In short: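 Compound (23 nL) or DMSO pinned into cell-free MEM with 10% FBS; blue fluorescence read at 405/460 nm excitation/emission, expressed as auto-fluorescence equivalency to triamterene.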

[7] = qHTS assay to test for compound auto fluorescence at 535 nm (green) in HepG2 cell free culture (AID 720686)
[8] = qHTS assay to test for compound auto fluorescence at 460 nm (blue) in HepG2 cells (AID 720687)
In short: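 HepG2 cells in MEM with 10% FBS, attached overnight at 37 C, were exposed to compound or DMSO for 1 hr at 37 C, 5% CO2. Blue fluorescence was read at 405/460 nm, with triamterene as reference fluorophore.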

[9] = target: Glucocorticoid receptor (Homo sapiens) (UniProt P04150); assay: qHTS assay to identify small molecule agonists of the glucocorticoid receptor (GR) signaling pathway (AID 720691; active = well fitted activation curve with a large enough effect in the signal ratio in the repeat runs, not every such curve was filed as active; inconclusive = weak or mixed curves, or effect the other way; inactive = no such curve, though single readings can be large or run the other way; the % refers to the signal ratio; note: potency is the fitted concentration of half-maximal effect); settings: GR-bla HeLa, beta-lactamase reporter ratio, 18 h; activation: at 62.4 µM (top of the series)
In short: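 Agonist mode in a HeLa line carrying a GRE-controlled beta-lactamase reporter. Compounds act for 18 h at 37 C before a 2 h room-temperature FRET substrate step and fluorescence reading.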

Sequence of Glucocorticoid receptor (Homo sapiens) (P04150 whole entry, looked up): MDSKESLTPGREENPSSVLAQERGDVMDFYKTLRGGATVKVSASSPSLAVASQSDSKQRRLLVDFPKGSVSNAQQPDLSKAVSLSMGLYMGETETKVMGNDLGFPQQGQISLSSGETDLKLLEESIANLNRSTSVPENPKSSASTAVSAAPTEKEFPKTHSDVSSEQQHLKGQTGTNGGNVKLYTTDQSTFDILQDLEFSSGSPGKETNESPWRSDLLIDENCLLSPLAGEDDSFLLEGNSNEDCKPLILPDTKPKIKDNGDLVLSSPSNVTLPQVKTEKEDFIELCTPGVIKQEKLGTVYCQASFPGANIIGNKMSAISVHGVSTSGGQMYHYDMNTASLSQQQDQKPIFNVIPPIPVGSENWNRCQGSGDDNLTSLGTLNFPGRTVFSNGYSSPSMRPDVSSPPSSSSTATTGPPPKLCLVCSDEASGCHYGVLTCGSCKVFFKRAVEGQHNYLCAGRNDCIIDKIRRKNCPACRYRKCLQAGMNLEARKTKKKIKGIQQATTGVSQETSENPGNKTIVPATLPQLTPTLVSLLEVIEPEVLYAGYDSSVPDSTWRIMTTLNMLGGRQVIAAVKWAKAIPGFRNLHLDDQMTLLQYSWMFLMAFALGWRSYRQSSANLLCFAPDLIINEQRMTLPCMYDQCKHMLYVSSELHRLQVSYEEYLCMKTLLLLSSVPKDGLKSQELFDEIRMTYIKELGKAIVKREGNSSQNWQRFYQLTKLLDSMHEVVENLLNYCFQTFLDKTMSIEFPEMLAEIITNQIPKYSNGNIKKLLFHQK

Row | SMILES | Potency [1] | Potency [2] | Potency [3] | Potency [4] | Potency [5] | outcome [6] | Potency [7] | outcome [8] | Potency [9]
1 | CC1(O)CCC(C(C)(C)O)CC1 (stereo not given) | inactive | inactive | inactive | inactive | inactive | inactive | inactive | inactive | inactive
2 | CC[C@@H](C(=O)[C@@H](C)[C@@H](O)[C@H](C)[C@@H]1O[C@@H]([C@@H](CC)C(=O)O)CC[C@@H]1C)[C@H]1O[C@]2(C=C[C@@H](O)[C@]3(CC[C@@](C)([C@H]4CC[C@](O)(CC)[C@H](C)O4)O3)O2)[C@H](C)C[C@@H]1C | inactive | inactive | inactive | inactive | inactive | inactive | inactive | inactive | 
3 | CN(C)CCCN1c2ccccc2C(C)(C)c2ccccc21 | inactive | inactive | inactive | inactive | inactive | inactive | inactive | inactive | inactive
4 | CN(C)CCOc1ccccc1Cc1ccccc1 (tested in a mixture with another compound) | inactive | inactive | inactive | inactive | inactive | inactive | inactive | inactive | 
5 | C=C1CC2C3CCC4=CC(=O)C=C[C@]4(C)[C@@]3(F)[C@@H](O)C[C@]2(C)[C@@]1(O)C(=O)COC(C)=O (stereo not given in full) | inactive | inactive | inactive | inactive | inactive | inactive | inactive | inactive | 15.1 nM (active)
6 | COc1cc(NCCCC(C)N)c2ncccc2c1 (stereo not given) | inactive | inactive | inactive | inactive | inactive | inactive | inactive | inactive | inactive
7 | CC(C)N=c1cc2n(-c3ccc(Cl)cc3)c3ccccc3nc-2cc1Nc1ccc(Cl)cc1 | inactive | inactive | inactive | inactive | inactive | inactive | inactive | inactive | inactive
8 | COc1ccc(/C=C/C(=O)OCCC(C)C)cc1 | inactive | inactive | inactive | inactive | inactive | inactive | inactive | inactive | inactive
9 | O=C(O)CCC/C=C\C[C@@H]1[C@@H](/C=C/[C@@H](O)COc2cccc(C(F)(F)F)c2)[C@H](O)C[C@@H]1O | inactive | inactive | inactive | inactive | inactive | inactive | inactive | inactive | inactive
10 | C[C@@H]1C[C@H]2C3C[C@H](F)C4=CC(=O)C=CC4(C)[C@@]3(F)[C@@H](O)CC2(C)[C@@]1(O)C(=O)COC(=O)C(C)(C)C (stereo not given in full) | inactive | inactive | inactive | inactive | inactive | inactive | inactive | inactive | 6.7 nM [inconclusive] (active)
11 | COc1ccc2c(c1)N(C[C@H](C)CN(C)C)c1ccccc1S2 | inactive | inactive | inactive | inactive | inactive | inactive | inactive | inactive | inactive
12 | CC(C)NCC(O)COc1ccccc1-n1cccc1 (stereo not given) | inactive | inactive | inactive | inactive | inactive | inactive | inactive | inactive | inactive
13 | CC(=O)Nc1ccc(NC(=S)NC(=O)c2ccc(C(C)(C)C)cc2)cc1 | inactive | inactive | inactive | inactive | inactive | inactive | inactive | inactive | inactive
14 | CNC(=O)[C@H](Cc1c[nH]c2ccccc12)NC(=O)[C@@H](CC(=O)NO)CC(C)C | inactive | inactive | inactive | inactive | inactive | inactive | inactive | inactive | 15100 nM (active)
15 | CC(C)CCC[C@@H](C)[C@H]1CC(=O)C2=C3CC[C@H]4C[C@@H](O)CC[C@]4(C)[C@H]3CC[C@@]21C | inactive | inactive | inactive | inactive | inactive | inactive | inactive | inactive | inactive
16 | C[C@H]1C[C@@H]2[C@H]([C@@H](O)C[C@@]3(C)[C@H]2CC[C@]3(O)C(=O)COC(=O)CCC(=O)O)[C@@]2(C)C=CC(=O)C=C12 | inactive | inactive | inactive | inactive | inactive | inactive | inactive | inactive | 26.8 nM [inconclusive] (active)
17 | Nc1nc2[nH]cc(CCc3ccc(C(=O)N[C@@H](CCC(=O)O)C(=O)O)cc3)c2c(=O)[nH]1 | inactive | inactive | inactive | inactive | inactive | inactive | inactive | inactive | 
18 | CC(C)(C)NC(=O)[C@H]1CC[C@H]2[C@@H]3CC=C4C=C(C(=O)O)CC[C@]4(C)[C@H]3CC[C@]12C | inactive | inactive | inactive | inactive | inactive | inactive | inactive | inactive | inactive
19 | C[C@H]1C[C@H]2[C@@H]3CCC4=CC(=O)C=C[C@]4(C)[C@@]3(F)[C@@H](O)C[C@]2(C)[C@@]1(O)C(=O)CCl | inactive | inactive | inactive | inactive | inactive | inactive | inactive | inactive | 1.7 nM (active)
20 | CCCCCCCCCCCCCC[n+]1ccc(C)cc1 | inactive | inactive | inactive | inactive | inactive | inactive | inactive | inactive | inactive

Row | SMILES | Potency [1] | Potency [2] | Potency [3] | Potency [4] | Potency [5] | outcome [6] | Potency [7] | outcome [8] | Potency [9]
21 | Oc1cc(O)cc(O)c1 | inactive | inactive | inactive | inactive | inactive | inactive | inactive | inactive | inactive
22 | COc1ccc2c(=O)c(C)c(-c3ccccc3)oc2c1CN(C)C | inactive | inactive | inactive | inactive | inactive | inactive | inactive | inactive | inactive
23 | CCCC1([C@H](O)C/C=C/[C@H]2[C@H](O)CC(=O)[C@@H]2CCCCCCC(=O)OC)CCC1 | inactive | inactive | inactive | inactive | inactive | inactive | inactive | inactive | inactive
24 | CC(C)[C@@H](N)C(=O)O | inactive | inactive | inactive | inactive | inactive | inactive | inactive | inactive | inactive
25 | O=c1oc2cc(O)ccc2s1 | inactive | inactive | inactive | inactive | inactive | inactive | inactive | inactive | inactive
26 | O=C(c1cc2ccccc2o1)N1CCN(Cc2ccccc2)CC1 | inactive | inactive | inactive | inactive | inactive | inactive | inactive | inactive | inactive
27 | Cc1cc(C(=O)NNCc2ccccc2)no1 | inactive | inactive | inactive | inactive | inactive | inactive | inactive | inactive | inactive
28 | CCN(CC)CCOc1ccccc1OC | inactive | inactive | inactive | inactive | inactive | inactive | inactive | inactive | inactive
29 | C#C[C@]1(O)CC[C@H]2[C@@H]3CCC4=C/C(=N/O)CC[C@@H]4[C@H]3CC[C@@]21CC | inactive | inactive | inactive | inactive | inactive | inactive | inactive | inactive | 
30 | CC1=C(/C=C/C(C)=C/C=C/C(C)=C/C=C/C=C(C)/C=C/C=C(C)/C=C/C2=C(C)C(=O)CCC2(C)C)C(C)(C)CCC1=O | inactive | inactive | inactive | inactive | inactive | inactive | inactive | inactive | inactive
31 | C[C@]12C=CC(=O)N[C@@H]1CC[C@@H]1[C@@H]2CC[C@]2(C)[C@@H](C(=O)Nc3cc(C(F)(F)F)ccc3C(F)(F)F)CC[C@@H]12 | inactive | inactive | inactive | inactive | inactive | inactive | inactive | inactive | 26800 nM (active)
32 | CCCCCCCCCCCCCCCCCCCCCC(=O)Nc1ccn([C@@H]2O[C@H](CO)[C@@H](O)[C@@H]2O)c(=O)n1 | inactive | inactive | inactive | inactive | inactive | inactive | inactive | inactive | 
33 | OCCO[C@@H]1[C@@H](O)[C@H](O)[C@@H](CO)O[C@@H]1O | inactive | inactive | inactive | inactive | inactive | inactive | inactive | inactive | 
34 | CN[C@H]1CCc2cc(OC)c(OC)c(OC)c2-c2ccc(OC)c(=O)cc21 | inactive | inactive | inactive | inactive | inactive | inactive | inactive | inactive | inactive
35 | Cc1cc(-c2ccc(N=Nc3c(S(=O)(=O)O)cc4cc(S(=O)(=O)O)cc(N)c4c3O)c(C)c2)ccc1N=Nc1c(S(=O)(=O)O)cc2cc(S(=O)(=O)O)cc(N)c2c1O | inactive | inactive | inactive | inactive | inactive | inactive | inactive | inactive | inactive
36 | COc1ccc(CC2c3cc(OC)c(OC)cc3CC[N+]2(C)CCC(=O)OCCCCCOC(=O)CC[N+]2(C)CCc3cc(OC)c(OC)cc3C2Cc2ccc(OC)c(OC)c2)cc1OC (stereo not given) | inactive | inactive | inactive | inactive | inactive | inactive | inactive | inactive | 1290 nM [inconclusive] (active)
37 | CN1CCC(OC(=O)C(Oc2ccc(Cl)cc2)Oc2ccc(Cl)cc2)CC1 | inactive | inactive | inactive | inactive | inactive | inactive | inactive | inactive | inactive
38 | O=C(O)c1cc(O)c2c(c1)[O][Bi][O]2 | inactive | inactive | inactive | inactive | inactive | inactive | inactive | inactive | inactive
39 | CC(C(=O)O)c1ccc(N2Cc3ccccc3C2=O)cc1 (stereo not given) | inactive | inactive | inactive | inactive | inactive | inactive | inactive | inactive | inactive
